Assay outcomes deposited in PubChem BioAssay by several laboratories.
FAS-TE inh: FAS thioesterase (human) inhibition. inhibition, % at 15 µM. recombinant FAS-TE, OMFH fluorogenic substrate, fluorescence endpoint. 0.67% of 360,000 active. P49327;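 active = compounds whose normalised, plate-corrected inhibition of enzyme fluorescence in the single-dose primary screen is 50% or more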;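 also: 0% = DMSO with enzyme and 100% = substrate without enzyme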
ADAM10 inh: inhibitors of human ADAM10 | O14672 | AID 720582 | 0.62% of 370,000 active | inhibition, % at 7 µM | recombinant ADAM10, EDANS/DABCYL FRET peptide cleavage, 3 h;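 active = inhibition above a per-campaign cutoff equal to the mean of compounds falling between control-based bounds plus 3 SD, cut at about 20% in these data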;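 also: 0% = DMSO wells while the 100% control is not disclosed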
Target sequence (O14672 214-748 limits assumed): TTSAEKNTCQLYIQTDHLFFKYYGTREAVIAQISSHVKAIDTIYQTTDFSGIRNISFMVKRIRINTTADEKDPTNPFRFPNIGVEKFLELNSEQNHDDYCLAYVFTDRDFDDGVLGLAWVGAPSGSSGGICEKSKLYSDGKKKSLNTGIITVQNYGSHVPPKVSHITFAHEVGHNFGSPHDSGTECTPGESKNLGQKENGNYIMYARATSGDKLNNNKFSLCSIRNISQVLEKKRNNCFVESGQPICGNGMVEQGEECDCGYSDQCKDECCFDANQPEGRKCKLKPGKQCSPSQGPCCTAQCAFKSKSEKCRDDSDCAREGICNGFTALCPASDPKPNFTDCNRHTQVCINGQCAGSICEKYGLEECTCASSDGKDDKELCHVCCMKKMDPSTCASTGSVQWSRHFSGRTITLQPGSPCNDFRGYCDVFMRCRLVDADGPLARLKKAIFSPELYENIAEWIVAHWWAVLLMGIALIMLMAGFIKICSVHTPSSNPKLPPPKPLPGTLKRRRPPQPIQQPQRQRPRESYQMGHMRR
NR3A LBD binder: modulates the human NR3A ligand-binding domain; NR3A LBD differential scanning fluorimetry, Tm shift; 0% = protein alone, 100% = glycine-bound protein; Tm shift relative to glycine control, % at 25 µM; 2.5% of 340,000 active; AID 1259313;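 active = melting temperature shift of at least 10% of the positive control shift, at one fixed dose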
aDG glyco act: increases alpha dystroglycan glycosylation; 0.22% of 360,000 active; activation, % at 10 µM; AID 624168; Pro5-aDG cells, alpha-DG glycosylation AlphaScreen (IIH6); 0% Pro5, 100% B10-LARGE cell signal;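 active = activation of at least 8% versus controls, or a plate z-score of at least 8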;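 also: Pro5 are CHO cells carrying HIG-tagged alpha-DG that lacks glycosylation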
ADAM17 inh: ADAM17 inhibition, QFRET primary screen. inhibition, % at 6.95 µM. AID 720648. 0.83% of 370,000 active. recombinant ADAM17, EDANS/DABCYL FRET peptide cleavage. P78536;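 active = inhibition above the mean of compounds lying between control limits plus 3 SD, set per campaign, cut at about 8.5% in these data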;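 also: 0% = DMSO-only wells as the low control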
Starred values were filed as active, the others as inactive; i = inactive; x = no result shown. This is a sample that favours compounds with a hit; in the whole collection about 4% have one here.

SMILES	FAS-TE inh	ADAM10 inh	NR3A LBD binder	aDG glyco act	ADAM17 inh
COc1ccc(C2/C=C\CC(NC(=O)OCC3c4ccccc4-c4ccccc43)CC(=O)N2Cc2ccccc2F)cc1 (configuration not stated)	17	x	14*	0	x
NC(=O)N/N=C/c1cn(-c2ccccc2)nc1-c1ccccc1	2	5	-13	0	0
Cc1[nH]nc(SCC(=O)Nc2ccc(C#N)cc2)c1[N+](=O)[O-]	-7	3	31*	0	4
Cc1[nH]n(-c2ccccc2)c(=O)c1N=Nc1c(O)cc(S(=O)(=O)N(C)C)c2ccccc12	32	2	3	0	-4
CC1=NN(C(N)=S)C(=O)C1N=Nc1ccc(Cl)cc1Cl (configuration not stated)	7	-5	11*	0	0
Oc1ccccc1C1=NN(c2ccccc2)C(c2ccc(F)cc2)C1 (configuration not stated)	23	-34	1	0	-14
O=c1[nH]c(/C=C2\C=Nc3ccccc32)c(O)n1Cc1ccccc1F	16	11	10*	2	3
CCN1C(=O)C(CC(=O)Nc2ccc(OC)cc2)N(Cc2ccc3c(c2)OCO3)C1=S (configuration not stated)	17	13	22*	0	0
Cc1cc(C(=O)CSc2nc3ccccc3[nH]2)c(C)n1Cc1ccco1	9	-4	13*	5	0
CN(/N=C\c1ccc(O)c(O)c1)c1nc(-c2ccccc2)cc(-c2ccccc2)n1	21	-47	21*	-1	-8
Brc1ccc(CNCC2CCCO2)cc1 (configuration not stated)	-2	-9	0	0	-4
COc1ccc(NC(=S)Nc2cc(C)[nH]n2)cc1Cl	-3	-3	12*	0	-2
Cc1cccn2cc(-c3ccc4c(c3)NC(=O)CO4)nc12	0	-18	0	0	-6
O=C(Nc1ccc(NC(=O)c2cccs2)cc1)c1ccc2c(c1)OCCO2	1	-5	29*	0	-8
Cc1ccc(NC(=O)CNC(=O)c2ccc(OC(F)F)cc2)cc1S(=O)(=O)N1CCCCCC1	16	-1	12*	0	4
N#Cc1ccccc1OCC(=O)Nc1ccc2c(c1)OCCO2	0	-6	-2	0	-2
COc1ccc(NC(=O)c2ccc(C)cc2Cl)c([N+](=O)[O-])c1	2	-5	11*	0	-5
Cc1ccc2nc(C3CCCN(C(=O)NCc4ccccc4)C3)[nH]c2c1 (configuration not stated)	-2	-2	16*	0	6
CCOC(=O)c1cn(CC)c2cc(Cl)c([N+](=O)[O-])cc2c1=O	10	-9	12*	1	-1
CC1CN=C(c2cccn2Cc2ccc(F)cc2Cl)O1 (configuration not stated)	10	7	12*	0	-1
CCN(Cc1ccccc1)S(=O)(=O)c1ccc(S(=O)(=O)N(Cc2ccccn2)Cc2ccco2)cc1	-9	-1	0	0	-4
COc1ccccc1C(=O)NNC(=O)CN(C)S(=O)(=O)c1ccc(Cl)cc1	-5	-2	x	0	-2
CN1/C(=C\C(=O)Nc2ccc(Br)cc2)C(C)(C)c2ccccc21	27	-4	19*	0	7
CC1(C)OC(=O)C2=C(C[C@@H](CCc3ccccc3)O[C@@H]2c2ccc(F)cc2)O1	16	-2	x	0	1
O=[N+]([O-])c1ccc(COc2ccc(-c3[nH]ncc3-c3ccc(Cl)cc3)c(O)c2)cc1	-8	6	35*	1	4
SMILES	FAS-TE inh	ADAM10 inh	NR3A LBD binder	aDG glyco act	ADAM17 inh
O=C(COC(=O)c1ccc(OC(F)F)cc1)NCCNC(=O)COC(=O)c1ccc(OC(F)F)cc1	2	-2	1	0	-1
COc1ccc(NC(=O)CCNS(=O)(=O)c2cccc3nonc23)cc1Cl	0	1	18*	0	-3
CC(C)n1c(O)c(N=NC(=O)CNC(=O)Cc2ccc(Cl)cc2)c2ccccc21	16	6	1	0	3
Cc1ccccc1-n1cnc2cc(NCc3cccs3)ccc21	10	-4	-1	0	1
Oc1c(Cl)cc(Cl)cc1/C=N/NC(=S)NC1CC2C=CC1C2 (configuration not stated)	38	-206	12*	0	-104
O=C(/C=C/c1ccc(S(=O)(=O)N2CCOCC2)cc1)Nc1cc(F)ccc1F	10	-11	32*	0	2
CC(C)CNC(=O)COC(=O)Cc1ccc(Cl)cc1	-3	-6	2	0	-1
COCCCNc1nc(-c2ccc(Cl)cc2)nc2ccccc12	37	4	12*	0	1
CCN(CC)S(=O)(=O)c1ccc2c(c1)c(=O)c(C(=O)NCCCN(C)c1ccccc1)cn2C	26	-7	-8	0	-7
COC(=O)C1=C(C)N(Cc2cccc(C(F)(F)F)c2)C(=NCc2ccc3c(c2)OCO3)NC1c1cccc(C(F)(F)F)c1 (configuration not stated)	x	0	x	x	-2
Cc1ccc(C(O)(C(=O)NNc2ccccn2)c2ccc(C)cc2)cc1	-1	1	-1	0	-3
CCCCN1C(=O)C(CC(=O)NCc2cccs2)CC(C(=O)N(C)C)=C1C (configuration not stated)	-9	-5	x	0	-2
CCOc1ccc(CCNC(=O)c2ccc(C)c(S(=O)(=O)N3CCOCC3)c2)cc1OCC	-6	-7	2	0	-3
O=C(/C=C/c1ccco1)N/C(=C\c1ccco1)C(=O)NCCc1nc2ccccc2[nH]1	-6	-6	-6	0	-3
CC(C)C[C@H](NC(=O)[C@H]1N2C(=O)c3ccccc3C2SC1(C)C)C(=O)N[C@@H](Cc1ccccc1)C(=O)O (some centres not stated)	-2	-9	-2	0	0
Cc1ccc(CNC(=O)c2ccc(N(C)S(=O)(=O)c3ccccc3)cc2)cc1	14	0	1	0	0
CC[C@]1(C(=O)OC)[C@H]2C(=O)N(C)C(=O)[C@H]2[C@H]2CN=C(SCc3ccccc3)N21	-10	-11	0	0	-5
Nc1[nH]c2ccccc2c1C(=O)NC1CC1	x	-11	x	x	-5
COc1ccc(Cn2cc(CN3CC(N4CCCCC4)CS3(=O)=O)nn2)cc1 (configuration not stated)	-12	5	x	0	2
Cc1cccc(C(=O)Nc2nnc(SCC(=O)Nc3ccc4c(c3)oc3ccccc34)s2)c1	-5	10	76*	0	-1
O=C(NC1CCCC1)C(c1ccncc1)N(C(=O)c1ccco1)c1ccc(Cl)cc1 (configuration not stated)	0	1	0	0	0
Cc1cc(NCCN2CCOCC2)n2ncc(-c3ccccc3)c2n1	-7	-11	13*	0	-4
COc1cccc(-c2csc(N3CCN(C(=S)Nc4ccc(Cl)cc4)CC3)n2)c1	20	5	10*	0	0
CC(C)(C)C1CCC(=NNc2ccc(S(N)(=O)=O)cc2[N+](=O)[O-])CC1 (configuration not stated)	18	6	16*	0	0
